Measured values reported in the supplement of paper PMC6555819.

Tests used:
Test in all cases: PBM binding z-score (relative to random genomic background probes); higher = stronger binding; sequences stand for … in GC…GCGATTGACAGCGTAGAATGAAGG
[1] = test system: FXR:RXRa (NR concentration 270 nM, RXRa partner concentration 90 nM)
Outline: (§1)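 Binding buffer was PBS pH 7.4 with 2% milk, 0.02% Triton X-100, 1 mM DTT, 0.2 mg/mL BSA and 0.4 mg/ml salmon testes DNA. In it, ligand-free nuclear receptor dimers were incubated 1 h on custom Agilent 4×180K protein-binding microarrays carrying double-stranded probes. Antibodies against each partner (one per run) detected binding, and z-scores were calculated against random background probes after regression normalization of scanned fluorescence.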

[2] = test system: LXRa:RXRa (NR concentration 270 nM, RXRa partner concentration 90 nM)
Outline: as §1

[3] = test system: LXRa homodimer (NR concentration 270 nM)
Outline: as §1

[4] = test system: LXRb:RXRa (NR concentration 270 nM, RXRa partner concentration 90 nM)
Outline: as §1

[5] = test system: LXRb homodimer (NR concentration 270 nM)
Outline: as §1

[6] = test system: PPARa:RXRa (NR concentration 270 nM, RXRa partner concentration 90 nM)
Outline: as §1

[7] = test system: PPARg:RXRa (NR concentration 180 nM, RXRa partner concentration 90 nM)
Outline: as §1

[8] = test system: PPARg:RXRa 270nM:90nM, anti-RXR (NR concentration 270 nM, RXRa partner concentration 90 nM)
Outline: as §1

[9] = test system: PPARg:RXRa 30nM:10nM, anti-RXR (NR concentration 30 nM, RXRa partner concentration 10 nM)
Outline: as §1

[10] = test system: PPARg:RXRa 90nM:30nM, anti-RXR (NR concentration 90 nM, RXRa partner concentration 30 nM)
Outline: as §1

[11] = test system: PPARg:RXRa DBDmut IVT, anti-RXR (DBD mutation: RXRa K156A/R161A, NR concentration 270 nM, RXRa partner concentration 90 nM)
Outline: as §1

[12] = test system: PPARg:RXRa IVT, anti-PPARg (NR concentration 270 nM, RXRa partner concentration 90 nM)
Outline: as §1

[13] = test system: PPARg DBDmut:RXRa IVT, anti-PPARg (DBD mutation: PPARg1 K132A/R137A, NR concentration 270 nM, RXRa partner concentration 90 nM)
Outline: as §1

[14] = test system: PPARg DBDmut IVT, anti-PPARg (DBD mutation: PPARg1 K132A/R137A, NR concentration 270 nM)
Outline: as §1

[15] = test system: PPARg homodimer (NR concentration 180 nM)
Outline: as §1

[16] = test system: PXR:RXRa (NR concentration 270 nM, RXRa partner concentration 90 nM)
Outline: as §1

[17] = test system: PXR homodimer (NR concentration 270 nM)
Outline: as §1

[18] = test system: RARa:RXR (NR concentration 270 nM, RXRa partner concentration 90 nM)
Outline: as §1

[19] = test system: RARa homodimer (NR concentration 270 nM)
Outline: as §1

[20] = test system: RARb:RXRa (NR concentration 270 nM, RXRa partner concentration 90 nM)
Outline: as §1

Sequence	PBM binding z-score [1]	PBM binding z-score [2]	PBM binding z-score [3]	PBM binding z-score [4]	PBM binding z-score [5]	PBM binding z-score [6]	PBM binding z-score [7]	PBM binding z-score [8]	PBM binding z-score [9]	PBM binding z-score [10]	PBM binding z-score [11]	PBM binding z-score [12]	PBM binding z-score [13]	PBM binding z-score [14]	PBM binding z-score [15]	PBM binding z-score [16]	PBM binding z-score [17]	PBM binding z-score [18]	PBM binding z-score [19]	PBM binding z-score [20]
CCTAGCAGGCCAGGGTCACTTAAGCATTTCGCTT	1.75	1.64	-0.562	1.91	-1.39	2.77	0.597	1.54	-0.349	0.831	0.351	1.01	-1.25	-0.972	0.813	2.15	-0.248	2.71	0.0986	2.54
ATCTATAGGTAAGACTCAGTTCAGTGAAGAACGC	0.179	0.424	0.389	0.171	0.635	0.073	0.534	0.23	0.292	0.169	1	0.562	0.789	1.3	0.365	1.49	1.21	0.627	0.874	0.432
CCTACTGCGCCAAGGTCATTGATCAGTCAAAGCA	3.5	3.48	2.13	3.52	0.86	3.75	0.507	1.59	-0.0931	0.819	0.265	0.978	-0.442	-0.653	2.68	3.85	2.48	3.83	1.07	3.51
TCTTGTAGATCAGCAGGTAAAGAAAGCTGGCCAA	0.051	0.0639	-0.443	-0.119	-0.519	0.422	-0.331	0.955	2.5	1.69	1.27	0.386	-0.0476	-0.531	-0.175	-0.0594	-0.358	0.111	0.0298	-0.482
CCGTACGGGTCACGAGGTTATAGCACGACGAGCG	6.63	4.94	0.31	4.08	-0.283	5.88	6.72	6.37	2.37	4.99	2.29	3.93	0.613	-0.38	2.82	4.73	-0.215	6.42	1.17	4.48
AATACAGGGTCATCGTCGGCCAGAGTACGCACAG	7.47	6.48	2.78	4.83	1.41	6.44	6.81	6.01	2.65	4.97	2.45	4.09	1.99	1.48	3	4.39	0.762	5.31	1.13	4.46
ACTAGCAGGCCAAGTTTGGGTCAATCAAACAAAG	0.471	0.228	-0.484	0.918	-1.03	1.55	-0.0982	0.263	-0.327	-0.105	0.842	0.959	-0.753	-0.879	0.326	0.526	-0.382	1.33	-0.558	1.65
GCAGACAGGTGAAACGCAGGCAACTCAGGGTGGC	-0.553	-0.232	-0.806	-0.499	-1.09	0.513	0.448	-0.314	-0.566	-0.565	0.648	0.278	-0.31	-0.728	-0.411	-0.21	-0.499	0.0177	-0.602	0.594
ACTAGCAGGCCAAGGGTCACTCTAGATTAGTCCG	1.88	3.2	0.239	2.54	-0.423	4.44	7.53	7.29	6.21	7.97	0.951	3.59	-0.404	-0.203	2.32	2.94	-0.367	4.14	-0.113	3.1
TTACCAAGGTGAAGGTCGGTGATCCCTCTGTAGA	0.881	0.952	-0.494	0.467	-0.916	2.14	2.65	3.05	1.65	2.96	1.69	2.91	-0.0946	-0.454	0.55	0.481	-0.271	1.28	0.175	1.96
GCTATTAGTTGACAGGGCAACCGAATGATTCTCG	-0.301	-0.298	-0.0236	-0.0105	-0.293	0.0349	0.532	0.626	-0.199	0.442	0.297	0.029	0.0418	0.353	0.467	-0.171	0.105	-0.228	0.00268	0.489
GCGACTGGGGCAAAGCCGGTTACCATAAGGTTGG	-0.281	-0.532	-0.832	-0.581	-1.01	0.472	0.627	0.491	-0.849	-0.0511	3.46	2.75	-0.287	-1.49	-0.424	-0.547	-0.627	-0.45	-0.427	0.632
AGAACGATGGCACGCTGAGTTGATAGCAGAGTAG	-0.77	-0.938	-0.952	-0.881	-1.06	-0.687	0.523	-0.439	-0.196	-0.443	-0.571	-0.274	0.264	-0.833	0.102	-0.552	-0.384	-0.792	-0.387	-0.628
TAGCCTAGGTCATGCTGGCCAGTATAGTGTCGGC	3.83	3.03	0.0898	1.88	-0.303	3.25	1.99	2.15	0.0868	1.11	1.89	3.11	0.437	-0.89	0.715	1.16	-0.737	2.21	-0.528	3.84
ACTAGCAGGCCAAGGGTCAATCAAGATTAGTCCG	3.02	2.94	0.134	2.96	-0.379	4.64	8.14	7.68	6.29	8.3	1.29	3.74	-0.502	-0.4	1.86	3.34	-0.202	4.28	-0.127	3.33
CCGACTGGGGCAGGGTTACCATAACGCACAGCCA	0.198	0.487	-0.443	0.866	-0.609	1.41	1.77	1.98	0.254	1.44	1.51	2.47	-0.73	-1.24	0.145	0.395	-0.445	0.895	-0.407	0.803
TGAATGAGGTTAAAGATCTGGGAACGTGGCGTCG	2.5	2.16	-0.214	1.46	0.347	3.54	2.7	3.6	1.69	2.98	2.25	2.86	1.17	-0.223	0.811	1.19	-0.0436	1.8	-0.239	1.93
CGAACTACGTCAGAACAGGACAGTGAAGGATGAT	-0.457	-0.582	-0.294	-1.05	-0.438	-0.716	0.632	-0.752	-0.147	-0.37	-0.549	-0.508	0.627	0.733	0.0908	-0.524	-0.0465	-0.592	-0.0605	-0.283
AATACAGGGTCATCGTAGACCAGAGTACGCACAG	7.48	5.86	2.19	4.4	1.2	5.84	6.79	6.17	2.73	4.84	3.19	4.37	1.62	0.874	2.94	4.27	0.967	5.09	1.49	4.3
AGAATGAGGTTATTAAGATCAGGGGATTGCGGTC	1.52	1.31	0.0189	1.18	-0.0318	2.51	1.47	1.87	0.612	1.08	2.94	2.52	0.849	0.535	0.326	1.14	0.713	1.15	0.826	1.34
ATCTCTACGTAAGACTCAGTTCAGTGAAGAACGC	0.165	0.16	0.552	0.484	0.986	0.0277	0.265	0.146	0.213	0.131	-0.086	0.118	0.872	1.57	0.776	1.09	1.22	0.208	0.199	0.279
GGAACGAGGGCAAGTCGATAGCAGAGTTTGATGG	0.383	0.00226	-0.566	-0.0585	-0.781	1.48	0.928	0.703	-0.275	0.116	3.57	2.5	-0.206	-0.527	-0.162	0.167	0.469	-0.0113	-0.744	2.41
CCTAGCAGGCCAATCTGGGTCATTCAAGGCTTGA	1.16	1.52	-0.318	0.813	-1.03	2.54	1.18	1.73	-0.272	0.958	3.81	4.05	-1.11	-0.944	0.0423	1.63	-0.53	1.04	-0.337	1.17
AGAATGAGGTTACCTAAGATCAGGGAAACGCTTG	1.57	6.42	-0.328	3.4	-0.272	3.36	2.39	2.16	0.68	1.55	2.92	2.93	1.22	0.151	1.06	1.67	0.241	2.62	-0.231	1.95
TGAATGAGGTTATAAGATAAGGGAACGTTGCAAA	1.34	1.2	-0.153	0.988	0.119	2.45	1.43	1.62	0.912	1.51	0.589	1.42	1.45	0.957	0.436	0.669	0.0149	1.32	-0.0101	1.04
ACTATTAGTTGAGACGAGGGCACCCGATAGGTTG	0.0849	0.0854	-0.0764	0.0614	0.318	0.202	0.813	0.197	0.108	0.163	-0.207	0.476	0.77	0.797	-0.607	1.33	0.328	1.2	0.511	0.966
TCATATAGGGAATACAGGTGAAAGTCGGCATCTA	1.31	1.1	0.252	0.958	0.236	1.92	1.16	2.76	4.44	3.22	3.35	2.3	1.03	1.07	1.14	0.862	0.632	1.2	1.4	0.823
CGTCCAAGGGCATAGGAGGTCAGTGAAGACAGAT	3.02	5.05	1.32	2.56	-0.901	3.11	1.15	1.38	-0.000502	0.667	0.6	2.11	-0.528	-0.863	1.67	4.38	1.16	3	0.923	3.53
GATACAGGGTCAAGGCCAGACTACGCGTATTGAT	6.8	3.95	0.21	3.72	-0.0563	5.69	6.16	5.88	2.85	4.87	2.8	3.83	0.238	0.461	2.54	4.03	0.191	4.98	0.813	4.6
